In all, about 69,000 compounds went through this assay and about 8,600 (12%) showed an effect of 50% or more. The sample as a whole holds a higher share of strong results than the screen did.

For the assay, the system named is Plasmodium berghei. Put plainly: Screen against P. berghei liver stage (PbLuc), transformed with Luciferase, at 10uM. Type of assay: functional, HepG2. The note with it: tested at 10 uM.
Consider `Cc1nnc(NC(=O)NCc2ccc(N3CCOCC3)nc2)s1`, for which the INHIBITION was -43.6%.
Take `Cc1ccsc1CNCCCOc1ccccn1`: the INHIBITION is on record as -19.1%.
`O=C(NC[C@H]1OC[C@@H](NC2COC2)[C@@H]1O)c1ccccc1`: the INHIBITION is 5.58%.
In the case of `CSc1ccc(C2SCC(=O)Nc3c2c(=O)[nH]n3C2CCOCC2)cc1` (centres undefined), the INHIBITION was determined as 52.1%.
`COc1ccc(CNc2cccnc2-n2cccn2)c(OC)c1OC`: the INHIBITION turned out to be 41.5%.
The same measure for `Cc1ncsc1CN1C[C@@H]2COC[C@]2(C(=O)NCC2CC2)C1`: 39.2%; for `c1ccc(CCN2CCCC(c3ccnc4nccn34)C2)cc1` (centres undefined): 39.1%.
The same measure for `CCCc1ccc(CN2CCC3(CCC(=O)N(C(C)C(=O)O)C3)CC2)o1` (centres undefined): 1.74%.
As to `Cc1ccc(-c2nc(C3CCN(C(=O)c4cnn(C)c4)CC3)no2)cn1`, the INHIBITION was found to be 30.5%.
The same measure for `CN(CCC(N)=O)Cc1cc(Br)cs1`: 24%; for `CC(C)Nc1nc(C(=O)Nc2ccccn2)cs1`: -42.1%; for `Cc1nc(C)n(CC2CCCCN2CC(=O)NC(C2CC2)C2CC2)n1` (centres undefined): -24.2%.
As to `O=C(CN1CCCC(c2ccn[nH]2)C1)Nc1nc2c(s1)CCCC2` (centres undefined), the INHIBITION is 86.9%.
Regarding `Cc1ccccc1C(=O)NC[C@@H]1CCN(C(=O)c2cccn2C)C[C@H]1O`, the INHIBITION stood at 17.4%.
The same measure for `COc1cc(C(=O)NCCS(=O)(=O)N(C)C)c2ccccc2n1`: 52.9%.
As to `COCCN1CCO[C@H]2CCN(C(=O)c3ccnnc3)CC[C@@H]21`, the INHIBITION is given as 55.6%.
In the case of `CC(C)NC(=O)CCNC(=O)Nc1ccc(-n2cncn2)c(F)c1` it was -18%; in that of `CN(C)CCn1c(=O)oc2ccc(NC(=O)N3CCCCCC3)cc21`, 17.5%.
The same measure for `Cc1nc(Nc2nncs2)cc(C2CCCN2)n1` (centres undefined): -8.275%.
In the case of `CCc1cc(CNC(=O)N2CCC(Cc3cnn(C)c3)C2)on1` (centres undefined), the INHIBITION came out at 3.1%.
In the case of `COCCN1CCC(c2nc3ccc(NC(C)C)cn3n2)CC1` it was 19.5%; in that of `CCN1C(=O)CCC12CCN(C(=O)c1ccco1)CC2`, 27.2%; in that of `COCCN1Cc2ccccc2C2(CCN(C(=O)c3ccno3)CC2)C1`, -1.36%.
As for `COCc1nc(CNC2CCCC(C)(C)C2)no1` (centres undefined), the INHIBITION was 25.1%.
`Cc1nccn1CCN1C(=O)CC2(CCCC2)CC1=O`: the INHIBITION was 56%.
Turning to `O=C(Nc1ccccc1)c1cc2n(n1)CCCN(C(=O)c1ccc[nH]1)C2`, the INHIBITION amounted to 28.5%.
`Cc1cnn(C2CCCN(C(=O)Cc3ccc4c(c3)CCO4)C2)c1` (centres undefined): the INHIBITION is listed as 31.8%.
The same measure for `Cc1nc(C)n(CC2CN(CC(=O)Nc3nccs3)CCO2)n1` (centres undefined): 30.1%.
With `Cc1cc(C(=O)N2CCc3nnc(N)cc3C2)c(C)n1C1CC1`, the INHIBITION was found to be -15.8%.
On to `Cc1nc(COc2ccc(OCC(N)=O)cc2)oc1C`, for which the INHIBITION came to -120%.
On to `CCc1c(C)nc(N)nc1N1CCCC(c2nc(CCOC)no2)C1` (centres undefined), for which the INHIBITION amounted to 68.6%.
`CC(C#N)CN(C)C(=O)CCNC(=O)C(C)(C)C` (centres undefined): the INHIBITION turned out to be -6.91%.
Take `Cc1noc(CS(=O)(=O)C(C)C(=O)N(C)c2ccccc2)n1` (centres undefined): the INHIBITION stood at 50.8%.
For `O=C(O)CN(Cc1ccsc1)CC1CCCO1` (centres undefined), the INHIBITION is listed as 8.7%.
With `O=C(c1cnccn1)N1CCN2C[C@H](Oc3cccnc3)C[C@H]2C1`, the INHIBITION was found to be 15.6%.
In the case of `COC(=O)CCN(CC1CCOC1)C1CC1` (centres undefined) it was 43.9%; in that of `Cc1ccc(N2CCCC(NCc3ccc4c(c3)OCCO4)C2)nn1` (centres undefined), -19.4%.
As for `CCc1nnc(CN2CC(n3cccn3)C2)o1`, the INHIBITION is -110%.
Turning to `Cc1ccc2nc(C(=O)N3CCCC[C@]4(C)NC(=O)CCC[C@H]34)cn2c1`, the INHIBITION is reported as -56.2%.
On to `CN1CC[C@H]2OCC[C@@H](C(=O)NCc3ccco3)[C@@H]2C1`, for which the INHIBITION worked out at 18.3%.
In the case of `Cc1ccnc(C(NC(=O)c2oc(C)nc2C)C2CC2)n1` (centres undefined), the INHIBITION was 38.5%.
In the case of `CSCCc1c(-c2ccccc2)ncn1CC(C)(C)N1CCCC1` it was 26.7%.
Turning to `COc1cccc(CCC2CCCN(C(=O)c3n[nH]c4c3CCC4)C2)c1` (centres undefined), the INHIBITION came out at 81.8%.
As to `CCc1noc(CN2CCCC(Cn3nc(C)nc3C)C2)n1` (centres undefined), the INHIBITION was determined as 18.2%.
With `O=C1N(CC2CC2)C(c2cncs2)NC12CCCC2` (centres undefined), the INHIBITION was 49%.
Regarding `COc1ncc(NC(=O)c2ccco2)c(OC)n1`, the INHIBITION is on record as 36.6%.
For `O=C(c1ccc(S(=O)(=O)NCC(F)F)cc1)N1CC[C@H]2CNC[C@H]21`, the INHIBITION is reported as 43.7%.
As for `c1ccc(CN2CCc3ncnc(C4CC4)c3CC2)cc1`, the INHIBITION is 0.164%.
As to `COc1ccccc1C(=O)N1CC(=O)N(CC2CC2)CC(O)C1` (centres undefined), the INHIBITION is reported as 34.3%.
With `CN1CCCCC12CCN(C(=O)c1cccn1C)CC2`, the INHIBITION stood at 50.7%.
As for `OCC1CCCCN1CCCNCc1cc(O)c2cc(F)ccc2n1` (centres undefined), the INHIBITION is on record as 25.7%.
On to `COc1cccc(CN2CCN(c3ccc4nncn4n3)C(C)C2)c1` (centres undefined), for which the INHIBITION was 83%.
The same measure for `CCN(CC1CCOC1)C(=O)c1ccccc1S(C)(=O)=O` (centres undefined): 45.7%.
Consider `Cc1cc(NCCNS(C)(=O)=O)nc2cc3c(cc12)CCC3`, for which the INHIBITION stood at -6.88%.
The same measure for `CC(=O)NCCNC(=O)CN1CCOC(Cn2cc(C)cn2)C1` (centres undefined): 25.6%; for `Cc1n[nH]c(C)c1CCC(=O)N[C@@H]1CCC[C@@H](Oc2ccccc2)[C@@H]1O`: -18.8%; for `Cc1cnc(CN2CCC(N(C)Cc3nnc(C4CC4)n3C)C2)cn1` (centres undefined): 27.5%.
In the case of `CCn1ncc2c1C(COC)CN(Cc1ccc(OC)cc1)C2` (centres undefined), the INHIBITION was determined as 42.1%.
Take `Cc1nn(C)cc1C1=NS(=O)(=O)N(C)C(C(=O)Nc2ccc(Br)cc2)=C1`: the INHIBITION is reported as 82.4%.
For `Cc1nc(CN2CC3(CCN(c4ncc(F)cn4)C3)CC2=O)cs1` (centres undefined), the INHIBITION is given as -30%.
On to `Cn1c(N)c2c(=O)n(C)c(-c3ccccc3)cc2c(C#N)c1=O`, for which the INHIBITION is 0.868%.
The same measure for `CCCN(C(=O)COC)c1nc2c(s1)CCc1c-2cnn1C`: 5.13%; for `Cn1ccc(C(=O)NCC2(O)CCN(c3cnccn3)C2)n1` (centres undefined): 16.95%.
On to `CC(C)(C)c1nnc(CN2CCN(CC(O)c3ccccc3)CC2)o1` (centres undefined), for which the INHIBITION turned out to be 58.2%.
For `O=C(NCc1nncn1C1CCCCC1)C1COc2ccccc2O1` (centres undefined), the INHIBITION is given as 35.4%.
In the case of `NS(=O)(=O)Cc1ccc(CNc2cncc(-n3cccn3)n2)cc1` it was 11.6%.
For `CCCOC1CCCN(c2nc(CC)nc3c2cnn3C)C1` (centres undefined), the INHIBITION is 7.77%.
Take `CN1CCN(S(=O)(=O)NCC2COc3ccccc3C2)CC1` (centres undefined): the INHIBITION was -22.1%.
The same measure for `CC(=O)NC(C)c1ccc(OCC2CC2)c(F)c1` (centres undefined): 26.8%; for `CC(C)c1ccc(C(O)CN2CCN(Cc3nccn3C)CC2)cc1` (centres undefined): -65.3%.
`O=C(NCCc1nnc2n1CCCCC2)N1CCC2(CCCC2)CC1`: the INHIBITION is recorded as -56.9%.
Regarding `Fc1ccc(N2CCCN(Cc3ccc(-c4cc[nH]n4)o3)CC2)cc1`, the INHIBITION was 23.7%.
In the case of `CCS(=O)(=O)N1CCC2(CCN(Cc3nccs3)CC2)CC1` it was 26.5%.
As for `O[C@H]1CN(Cc2cc3ccccc3o2)CC[C@@]12CCCO2`, the INHIBITION is on record as 15.9%.
On to `N#Cc1cn[nH]c1NCc1cc(I)cc(I)c1O`, for which the INHIBITION is listed as 19.7%.
In the case of `Cc1cc(C)n(CC2CN(CCOc3ccccc3F)CCO2)n1` (centres undefined) it was 9.14%; in that of `Cc1cc(N2CCC3(CCCN(CCO)C3=O)C2)nc2ccccc12` (centres undefined), 57.2%.
On to `c1cnc(NCc2ncn3c2CN(Cc2cccnc2)CCC3)nc1`, for which the INHIBITION came out at 36.1%.
The same measure for `Cc1c(Cl)cc(C(=O)NCCc2ncnn2C)cc1Cl`: 42%; for `c1cc(CN2CCC3(CC2)CC(N2CCCC2)CO3)co1` (centres undefined): -4.82%.
`CCc1n[nH]c(C2CN(CCc3ccncc3)CCO2)n1` (centres undefined): the INHIBITION is 23.6%.
The same measure for `CCn1ccnc1CN(C)c1cc(N(C)C)ncn1`: 57.3%; for `Cc1ccoc1C(=O)N1CCO[C@H]2[C@H](OCCN(C)C)CC[C@@H]21`: 22.4%; for `O=C(NCc1nnc2ccccn12)N1CCOC(c2cccs2)C1` (centres undefined): 63.5%.
As for `Cc1cc(C(=O)N2CCCC3(CNC(=O)O3)C2)c2c(C)nn(C)c2n1` (centres undefined), the INHIBITION is listed as 54.1%.
For the compound `O=C(NCCO)c1coc(CN2CCN(c3ccccc3F)CC2)n1`, the INHIBITION is 26.9%.
As to `Cc1nc(N2Cc3cnn(Cc4ccc(F)cc4)c3C2)no1`, the INHIBITION is 12.8%.
In the case of `Cn1ccc(CN2CCC(CN3CCOCC3)CC2)cc1=O`, the INHIBITION was 31.3%.
Regarding `COC1CCCN(Cc2cc(O)c3cc(C)cc(C)c3n2)C1` (centres undefined), the INHIBITION turned out to be 61.2%.
For `O[C@@H]1CN(Cc2ccncc2)C[C@H]1Oc1ccccc1`, the INHIBITION was 39.7%.
The same measure for `Cc1noc(CN(Cc2cccc(C#N)c2)Cc2cccs2)n1`: 1.98%; for `Cn1cnc(S(=O)(=O)NCC(O)c2ccc3c(c2)CCO3)c1` (centres undefined): 25.3%; for `O=C(Cc1cccc(O)c1)NCCCNC(=O)c1cccc(F)c1`: 8.64%.
Regarding `OC(c1cccs1)C1CCN(c2ncccn2)CC1` (centres undefined), the INHIBITION turned out to be 48%.
For the compound `CC1(c2ncc(CN3CCSCC3)cn2)CCCCO1` (centres undefined), the INHIBITION amounted to 40.95%.
For the compound `O=C(c1ccoc1)N1CCC2(CC1)COC(COCc1ccccn1)C2` (centres undefined), the INHIBITION is on record as 23.8%.
With `NC(=O)c1csc(C(=O)N2CCCC(n3cccn3)C2)c1` (centres undefined), the INHIBITION is 23.4%.
The same measure for `CC(NC(=O)c1ccnc(C2CC2)n1)C1(N2CCOCC2)CCCC1` (centres undefined): -20.3%; for `CCCS(=O)(=O)N1CCC(NC(=O)c2cc(CC)c(C)s2)CC1`: 2.91%.
The same measure for `O=C(NCC1CCCO1)c1cc(Sc2ncccn2)ccn1` (centres undefined): 32.8%.
`O=C(c1cscn1)N1CCO[C@H]2[C@@H](Oc3ccccn3)CC[C@@H]21`: the INHIBITION is recorded as 63.8%.
For the compound `Cc1ccc(NC(=O)N2CC(C(=O)NC(C)C)C3(CCOCC3)C2)cc1` (centres undefined), the INHIBITION is recorded as 80%.
On to `Cn1nc(C(=O)N2CCOCC2)cc1C(=O)Nc1ccc(Cl)cc1Cl`, for which the INHIBITION amounted to -8.66%.
In the case of `CC(C)(C)n1ncc(NCC(O)c2ccc(F)c(F)c2)c(Cl)c1=O` (centres undefined) it was 84.5%.
In the case of `CCOC(=O)C1(CCOC)CCCN(Cc2nccn2CC)C1` (centres undefined), the INHIBITION was determined as 62.2%.
Regarding `Cc1cnn(CC2CCCCN2Cc2nnsc2Cl)c1` (centres undefined), the INHIBITION stood at -17.6%.
The same measure for `CN(C)C(=O)N1CCC2(CCCN(Cc3cnn(C)c3)C2)C1` (centres undefined): 52.9%; for `O=C(NCCSc1ccccc1)[C@H]1CNC[C@H](C(=O)N2CCOCC2)C1`: 11.2%.
As to `O=C(Nc1cnn(Cc2ccc(F)cc2Cl)c1)C1CC1`, the INHIBITION was -10.8%.

The record behind these values is ChEMBL document CHEMBL4513216, “Probing the Open Global Health Chemical Diversity Library for Multistage-Active Starting Points for Next-Generation Antimalarials” (ACS Infect Dis, 2020).
